In the library only some 7.4% were active in any assay of this set; here they are far more common.
SMN2 splice enh: increases expression of the SMN2 splice variant; HEK293 SMN2-luciferase splicing reporter, luminescence, 30-36 h; Potency, µM (top dose mostly 46.1 µM), for inactives: at the top dose activity change, positive = activation, hits mostly activators; hit rate 2.8% among 210,000; also: % of control where 0% means no effect; nearly all actives have a fitted effect of over 55% in size
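HEK293 cells carry an SMN2 […]–luciferase reporter in which exon 7 inclusion puts luciferase in frame. Cells were plated 10-12 h before compound addition, then incubated 30-36 h at 37C. ONE-Glo luminescence was read; sodium butyrate at 4.5 mM final served as control.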
ELG1 genotox: induces genotoxicity in HEK293T cells with luciferase-tagged ELG1; Potency, µM (titrated, usually from 46 µM), inactives show at the top dose activity change, positive = activation, hits mostly activators; HEK293T ELG1-luciferase reporter, luminescence, 16 h; hit rate 1.3% among 330,000; also: % of control where 0% means no effect; nearly all actives have a fitted effect of over 60% in size
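Step 1: seed 2,000 HEK293T ELG1-luciferase cells per well. Step 2: add compound or DMSO, incubate 16 hr at 37 °C. Step 3: ONE-Glo, 30 min at room temperature, read luminescence.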
FLuc counter: inhibits or activates purified firefly luciferase, miR-21 counter-screen. hit rate 6.9% among 360,000. P08659. Potency, µM (highest dose often 57.5 µM), without a hit: at the top dose activity change, negative = inhibition, actives largely listed as inhibitors. purified FLuc, Km substrates, luminescence inhibition;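 also: plate controls were vehicle for no effect and reference inhibitor for full effect; nearly all actives have a fitted effect of over 55% in size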
Target sequence (P08659 whole entry, looked up): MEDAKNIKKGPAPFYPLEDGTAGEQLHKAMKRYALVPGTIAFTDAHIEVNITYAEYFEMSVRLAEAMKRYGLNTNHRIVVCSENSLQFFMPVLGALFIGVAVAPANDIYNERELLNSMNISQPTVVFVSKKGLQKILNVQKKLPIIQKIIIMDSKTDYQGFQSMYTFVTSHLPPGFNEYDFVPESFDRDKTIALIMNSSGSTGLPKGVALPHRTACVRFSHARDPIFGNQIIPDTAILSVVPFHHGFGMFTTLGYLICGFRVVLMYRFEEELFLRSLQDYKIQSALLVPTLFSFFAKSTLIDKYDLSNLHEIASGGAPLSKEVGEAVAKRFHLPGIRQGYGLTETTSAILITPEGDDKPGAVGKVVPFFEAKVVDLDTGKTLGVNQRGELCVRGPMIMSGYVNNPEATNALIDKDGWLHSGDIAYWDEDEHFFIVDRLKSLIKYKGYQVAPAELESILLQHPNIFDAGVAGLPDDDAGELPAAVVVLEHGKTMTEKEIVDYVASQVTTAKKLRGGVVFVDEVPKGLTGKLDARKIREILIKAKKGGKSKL
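Purified P. pyralis luciferase, 10 nM final, with Km-level 10 uM D-luciferin and 10 uM ATP in 50 mM Tris acetate pH 7.5, 10 mM Mg acetate, 0.01% Tween-20, 0.05% BSA; 6-point qHTS titration about 60 µM downward; luminescence read.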
Rab9 prom act: activators of Rab9 promoter; Huh7 Rab9 promoter-luciferase reporter, luminescence, 24 h; hit rate 2.8% among 320,000; Potency, µM (series often up to 9.22 µM), for the others: at the top dose activation, negative = inhibition, most hits filed as activators; also: % of control where 0% means no effect; nearly all actives have a fitted effect of over 60% in size
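Cells were plated at 1500 per well in reduced-serum medium with 10% FBS and left 2 h. Compound in DMSO was then added for 24 h at 37 °C. Reporter signal was read by luminescence after 10 min with luciferase detection reagent.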
NPC1 promoter act: activates the NPC1 promoter | Potency, µM (series often up to 9.22 µM), for the others: top-dose activation, actives largely listed as activators | hit rate 2.4% among 320,000 | AID 485313 | Huh7 NPC1 promoter luciferase reporter, 24 h; also: % of control where 0% means no effect; nearly all actives have a fitted effect of over 60% in size
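Luciferase expression driven by the NPC1 promoter was measured in stably transfected Huh7 cells after a 24 h compound incubation, using a luciferase reagent and a luminescence read.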
* = called active by the depositor; ? = inconclusive; / = not tested or not shown; [ ] = another dose, or the depositor's remark. Calls follow the shape of the dose curve; as a rule, active = well fitted curve in the direction sought with a large enough effect; inconclusive = small, poorly fitted or top-dose-only effect, or another doubt; inactive = no such curve, though single readings can be large; an effect the other way counts as inactive or inconclusive. Potency is read from the fitted curve at half-maximal effect.

SMILES	SMN2 splice enh	ELG1 genotox	FLuc counter	Rab9 prom act	NPC1 promoter act
N=C(N)SCC(=O)O	-15%[9.22 µM]	/	/	/	/
COc1ccccc1NC(=O)c1c(O)c2ccccc2[nH]c1=O	/	8%	?	?	1.3µM*
Oc1c(Br)cc(Cl)cc1C=Nc1ccc(N2CCOCC2)cc1	/	-5%	17µM*	-6%	0%
N/C(=N\OC(=O)CCCOc1ccccc1)c1ccc(Br)cc1	23%	2%	-1%	4%	-1%
O=C(Nc1cnc2ccccc2c1)C1COc2ccccc2O1 (centres undefined)	-6%	?	13µM*	4µM*	25%
O=C(O)CCC(=O)N1CCN(c2nc3ccccc3s2)CC1	26%	0%	-6%	2%	0%
O=C(Nc1ccc2c(c1)CCC2)C1COc2ccccc2O1 (centres undefined)	16µM*	21µM*	19µM*	2.5µM*	4µM*
Cc1csc(Nc2ccc(C(=O)O)cc2)n1	/	6%	?	16%	20%
N#C/C(=C\c1ccc(F)c(Br)c1)C(=O)NC1CC1	/	10µM*	?	4µM*	3.2µM*
Cc1cccc(C)c1NC(=O)CSc1nc2[nH]c(=O)cc(O)c2s1	/	2%	2%	1%	0%
CC(C)[C@@H]1NC(=O)c2cc([N+](=O)[O-])cc(I)c2NCCCC[C@@H](C(=O)NC(CC(=O)O)C(N)=O)NC(=O)[C@H](CO)NC1=O (some centres undefined)	8%	2%	0%	0%	-2%
Oc1ccc2ccccc2c1C=NCc1cn2ccsc2n1	9%	2%	19µM*	-3%	-3%
CC1CCCN(C(=O)CSc2c3c(nc4cc(Cl)ccc24)CCCC3)C1 (centres undefined)	-18%	/	-15%	/	/
Cc1ccc(N/C=C2\CCCCC2=O)nc1	18%	?	21µM*	?	4%
O=C(NCc1ccccn1)c1cn(-c2ccccc2)nc1-c1ccc(Cl)cc1	12%	0%	19µM*	-5%	-2%
Cc1cc2cc(CNC(=O)Nc3cccc(Cl)c3)ccc2n1C	-25%	23µM*	-4%	0%	1%
O=C(NCc1ccco1)c1cc(-c2ccncc2)nc2ccccc12	-5%	-3%	-9%	9%	-3%
CC(/C=N/NC(=O)c1cccnc1)=C\c1ccccc1	/	?	13µM*	?	?
COc1ccc(O)c(/C=N/n2c(-c3ccco3)csc2=Nc2cccnc2)c1	-13%[1.84 µM]	2%	-2%	2%	-2%
COC(=O)C1=C(NC(=O)c2cccc(OC)c2)CCS1	-12%	1%	-16%	0%	1%
COc1ccc(C2/C(=C(/O)c3ccc(Br)cc3)C(=O)C(=O)N2C)cc1 (centres undefined)	/	-1%	-2%	5%	0%
O=C(O)c1ccccc1CN1CCC[C@@H](C(=O)O)C1	-2%[9.22 µM]	/	/	/	/
O=C(Nc1ccc(N2CCCCC2)cc1)c1ccc2ccccc2n1	53%	?	4.8µM*	2.8µM*	?
Cc1ccc(CNC(=O)CCNC(=O)N2CCn3c2nc2ccccc23)cc1	/	-2%	?	-5%	-4%
COc1ccc(-n2ncc3c(Nc4cccc(C)c4)ncnc32)cc1	?	?	11µM*	4µM*	2.8µM*
SMILES	SMN2 splice enh	ELG1 genotox	FLuc counter	Rab9 prom act	NPC1 promoter act
CCOC(=O)c1ccc(NC(=O)CC(=O)Nc2ccc3nc4n(c(=O)c3c2)CCCCC4)cc1	16%	/	-15%	/	/
CC1CCN(S(=O)(=O)c2cccc(C(=O)NCc3cccs3)c2)CC1	6%	-2%	-1%	-1%	-4%
CCNC(=S)NNC(=O)c1cc(-c2cccc(C)c2)nc2ccccc12	?	2%	0.34µM*	?	?
CCCCn1nc(NC(=O)c2cccs2)c2cc3ccccc3nc21	/	-8%	24µM*	18%	-2%
O=C(CSCSCC(=O)Nc1ccc2c(c1)OCO2)Nc1ccc2c(c1)OCO2	-7%	-2%	17µM*	-4%	-1%
CCOc1ccc(NC(=O)CC2S/C(=N/N=C3CCCCCC3)NC2=O)cc1 (centres undefined)	/	-10%	1%	17%	1%
COc1ccc(-c2ncncc2-c2ccccc2)c(O)c1	/	-12%	-2%	6%	0%
Cc1ccc(NC(=O)NCc2c(C)nn(C)c2C)cc1Cl	16µM*	?	24µM*	4µM*	?
Cc1noc(C)c1NC(=O)Nc1ccc2c(c1)CC(=O)N([C@H](C)CO)C[C@@H](C)[C@H](CN(C)CC1CCCCC1)O2	/	1%	/	/	/
O=C(Nc1cccnc1Cl)c1ccc2c(Cl)c3c(nc2c1)CCC3	?	2.3µM*	0.85µM*	0.71µM*	1µM*
C/C=C/c1ccc(OCCSc2nc(C)cc(=O)[nH]2)c(OC)c1	10%	?	13µM*	9%	-7%
COc1ccc(OC)c(NC(=O)CSc2nccn2Cc2ccco2)c1	/	5%	15µM*	2%	4%
COc1ccc(-n2cnc3cc(NCc4ccccn4)ccc32)cc1	-8%	7%	17µM*	22%	16%
CCC(C)(C#CCN1CCCCC1)OCCC#N (centres undefined)	14%	-1%	-2%	5%	-2%
CCOC(=O)c1cc(-c2ccc(C)o2)n[nH]1	-12%	4%	?	-1%	-4%
COCCCNc1nc(NCc2ccc(C)cc2)c2cnn(C)c2n1	/	/	3%	/	/
CCN1CCN(S(=O)(=O)c2c(C)[nH]c(C)c2C(=O)N2CCCCC2)CC1	/	0%	0%	5%	-7%
COc1ccc(C(=O)NC(C)CCc2ccccc2)c(O)c1 (centres undefined)	/	0%	-17%	19%	18%
O=c1ccn(C2OC(COP(=O)(O)OP(=O)(O)OP(=O)(O)O)C(O)C2O)c(=O)[nH]1 (centres undefined)	6%	/	/	/	/
CSc1nsc(/C=C/Nc2ccc(C(=O)O)cc2)c1C#N	3%	-7%	12µM*	14%	-4%
CN(C)CCNc1oc(-c2ccc(COc3ccc(Cl)cc3)o2)nc1C#N	/	/	4%	/	/
CCOc1ccccc1NC(=O)CSC1=Nc2ccccc2C2=NC(CC(=O)NC3CCCCC3)C(=O)N12 (centres undefined)	2%	/	-15%	/	/
O=C(NCCOc1ccccc1F)c1ccc2c(=O)n3c(nc2c1)CCC3	/	?	6µM*	2.2µM*	2.8µM*
CC(=O)N/N=C(/C)c1ccc(NC(=O)c2csc(C)c2C)cc1	/	12µM*	11µM*	1.4µM*	2.8µM*
CCCC(=O)c1ccc(N2CCC(C)CC2)c(F)c1	?	?	9.5µM*	25%	2%
CN(C)c1ccc(N/C=C/C(=O)c2ccccc2)cc1	3.2µM*	0.73µM*	0.27µM*	3.2µM*	2.8µM*
COc1cc(OC)cc(C(=O)Nc2ccc3c(c2)OCCO3)c1	10µM*	?	3µM*	3.2µM*	4µM*
Cc1cc(=O)oc2cc(NC(=O)c3cccc(S(=O)(=O)N(C)C)c3)ccc12	/	?	?	0.89µM*	1.3µM*
COC(=O)c1ccc(-c2nc3ccccc3o2)cc1	?	?	1.9µM*	0.63µM*	3.5µM*
Cc1cc(NC(=O)c2ccc(NC(=O)C(C)C)cc2)no1	6%	?	?	?	14%
